The full list was thinned out, with hits kept by preference.
Pf Dd2 inh – Plasmodium falciparum Dd2 growth inhibition; Potency, µM (titrated, usually from 28.9 µM), most hits filed as inhibitors; P. falciparum Dd2 growth, SYBR Green, 72 h; 120,000 compounds, 4.3% hits; active means well fitted inhibition curve with a large enough effect; further: nearly all actives have a fitted effect of over 65% in size
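Readout: SYBR Green fluorescence, 485 nm excitation, 535 nm emission, after ~16 h lysis at 37C. Before that, Dd2-infected red cells (2.5% hematocrit) grew 72 h with compound, 29 uM top final concentration.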
Each line names hits and unclear results; the compound was inactive in the other large screens; ! = a repeat was not active.

O=C(c1ccc(C(F)(F)F)cc1)N1CCC2(CC1)CN[S+](=O)([O-])c1ccccc1N2	none
COc1ccc(NC(=O)C2=NO[C@@H]3CN(c4cccnc4)C[C@H]23)cc1	none
COc1cc(NC(=O)N[C@H]2CO[C@H]3[C@@H]2OC[C@@H]3Nc2nccc(-c3ccc(-c4ccccc4)cc3)n2)cc(OC)c1	none
CCn1ccc(C(=O)N2CC[C@@H]3COCCN(Cc4ccncc4)[C@@H]3C2)n1	none
Cc1ccc(-c2ccc3nnc(CNC(=O)c4ccco4)n3n2)cc1	none
COC(=O)c1ccc2nc(CO[C@H]3CN(C(C)=O)C[C@H]3F)[nH]c2c1	none
O=C1NCc2ccccc2CC12CCN(CC1=CCCCC1)CC2	none
O=C1CCN(C(=O)c2cc3ccccc3[nH]2)CCOCCN1	none
O=C1Nc2ccccc2CN(CC2CCOCC2)C12CCNCC2	none
O=C1CCC2(CCNCC2)CN1CCCNc1cccnc1	none
O=C1CC(c2ccccc2)N(Cc2ccncc2)CCCN(S(=O)(=O)c2cccc(F)c2)CCN1 (stereo not drawn)	Pf Dd2 inh 0.5µM
CC(=O)NC1(C)CCN(Cc2ccccc2-c2cccc(C(C)=O)c2)C1 (stereo not drawn)	none
CC(C)CNC(=O)C1(CCO)CC12CCOCC2 (stereo not drawn)	none
COCCS(=O)(=O)c1ncc(CN2CC[C@@H]3CCCC[C@H]3C2)n1Cc1ccccc1	Pf Dd2 inh 6.3µM
CS(=O)(=O)N1CCCN(c2cc(C3CC(O)C3)nc(N)n2)CC1 (stereo not drawn)	none
COCCCNC(=O)c1cc2c(-c3cccc(OC)c3)nn(C)c2s1	none
COc1ccc2c(c1)OCC(CNC(=O)c1scc3c1OCCO3)C2 (stereo not drawn)	none
CCOc1ccccc1CN1CCC2(CCN(C(=O)Nc3ccccc3)CC2)Oc2ccccc21	Pf Dd2 inh 7.1µM
CCCc1cc(=O)oc2c3c(ccc12)OCN(Cc1ccccc1OC)C3	Pf Dd2 inh 3.2µM
COc1ccccc1OCc1nc2c(n1Cc1ccccc1)C(=O)N(CC1CC1)CCN2	none
CC(C)(Oc1nn(CC2CCOCC2)c2ccccc12)C(=O)NCC1CCOCC1	none
CCCN1CCC2(CCN(C(=O)c3ccc(C)cc3)CC2)Oc2ccccc21	none
c1cnc2c(c1)ncn2C1CC1	none
CCOC(=O)c1ccc(NC(=O)C2CCCN(c3cnccn3)C2)cc1 (stereo not drawn)	none
CCOC(=O)C1CCCN(c2c(C(=O)c3ccc(OCC)cc3)cnc3ccccc23)C1 (stereo not drawn)	none
Cc1cnc(C(=O)NC2C[C@H]3CC[C@@H](C2)N3C(=O)c2ccccc2)cn1 (stereo partly drawn)	none
O=C(CCC1CCN(C(=O)c2ccccc2)CC1)NCCCN1CCOCC1	none
CCCN(CCC)C(=O)C1CCCN(S(=O)(=O)c2cc(Br)cc3c2N(C(=O)CC)CC3)C1 (stereo not drawn)	none
Cc1c(Cl)cccc1-c1ccc(/C=C(\C#N)c2nc3ccccc3[nH]2)o1	none
Cc1cc(Cn2cc3c4c(cccc42)[C@H](CC(C)C)N[C@H](C(=O)O)C3)no1	none
O=C1COc2ccc(NCc3cccs3)nc2CN1Cc1ccc(C(F)(F)F)cc1	none
COc1cccc(-c2nn(C)c3sc(C(=O)NCc4ccc(C)cc4)cc23)c1	none
c1ccc2ncc(CNC[C@H]3COCc4nc5ccccc5n43)cc2c1	none
Cn1cc(CN2C[C@H](C(=O)Nc3ccn(C)n3)C[C@@H]2c2cccc(C(F)(F)F)c2)cn1	none
c1cc(-c2noc([C@@H]3CCCN3Cc3ncc[nH]3)n2)cc(N2CCOCC2)n1	none
COc1cccc(CC(=O)N2CCCCCCNC(=O)[C@H]3C[C@H](c4nc(C(C)C)no4)C[C@H]32)c1	none
Cc1nnnn1CCCN1CCn2nc(CCC(=O)O)cc2C1	none
CC(C)N(Cc1ccccc1)C(=O)C1CCCN(c2ncnc3onc(-c4ccc(F)cc4)c23)C1 (stereo not drawn)	Pf Dd2 inh 8.91µM
COCCN1CCCC2(CCN(C(=O)Cn3cccnc3=O)C2)C1=O (stereo not drawn)	none
O=C(c1ccc2cc[nH]c2c1)N1CCC2(CC1)CC(O)CCO2 (stereo not drawn)	none
COc1ccccc1-c1ccc(CN2CCCC(c3nc4ccc(F)cc4c(=O)[nH]3)C2)cc1 (stereo not drawn)	Pf Dd2 inh 8.9µM!
COc1cccc(S(=O)(=O)NCC(=O)N2CCCCCNC(=O)CC2c2ccccc2)c1 (stereo not drawn)	none
COc1ccc(C(=O)N[C@@H]2CCC[C@@H]2C(=O)NCCCN2CCCc3ccccc32)cc1	Pf Dd2 inh 11µM
CS(=O)(=O)c1ccc(CN2C[C@H](O)C[C@H]2c2nc(-c3cccnc3)no2)cc1	none
O=C(NC1CCCC1)N1CCCCC1c1nc(-c2cnccn2)n[nH]1 (stereo not drawn)	none
COc1ccc(-c2cc(N3CCCN(C(=O)C4CCN(C(=O)c5ccccc5)CC4)CC3)n[nH]2)cc1	none
Cn1c(=O)c2cc(C(=O)NCCCN3CCN(c4ccc(F)cc4)CC3)sc2c2ccccc21	none
CC(C)C[C@@H]1N[C@H](C(=O)NCC2CC2)Cc2cn(Cc3nccn3C)c3cccc1c23	none

Source: PubChem (National Center for Advancing Translational Sciences (NCATS))
